Measurements reported in PubChem BioAssay AID463195 (Sanford-Burnham Center for Chemical Genomics, 2010).
The whole screen tested about 330,000 compounds, of which about 4,600 (1.4%) were called active. This excerpt belongs to a sample that is enriched for actives. A number with no mark means an inactive call.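 Rule for the calls: active = inhibition of 40% or more at the single tested concentration; inactive = the rest.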

assay: growth inhibitors of isogenic TIM10 control yeast, primary screen, counter-screen for tim10-1 yeast inhibitor project, luminescence, uHTS (AID 463195);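 note: wild-type TIM10 isogenic control strain grown at permissive 25 °C; 0% = DMSO yeast wells and 100% = minimal medium wells without yeast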; conditions: S. cerevisiae TIM10 strain growth, BacTiter-Glo luminescence, 24 h; at 10 µM; stronger effect = higher value

Compound | inhibition
O=C(O)CCCC(=O)Nc1ccccc1-n1ccnc1 | 95.9% (active)
Cc1ccc2nc(-c3ccc(SCC(=O)Nc4cc(C)on4)nc3)[nH]c2c1 | 42.6% (active)
CCC1C/C(=C/c2cccs2)C(=O)/C(=C/c2cccs2)C1 (centres undefined) | 8.85%
O=C(OCC(=O)N(CCc1ccccc1)Cc1ccccc1)c1ccccc1[N+](=O)[O-] | 6.8%
CC1CCC2CCCCC2N1C(=O)c1cc([N+](=O)[O-])cc([N+](=O)[O-])c1 (centres undefined) | 40.2% (active)
Cc1cc(C)n(C(=O)c2ccc(S(=O)(=O)N3CCCC3)cc2)n1 | 3.81%
COc1nc(NC2CCCCC2)nc(N2CCCCCC2)n1 | 40% (active)
CNS(=O)(=O)c1ccc(NC(=O)C2CC(=O)N(c3ccc(Cl)cc3)C2)cc1 (centres undefined) | -1.17%
CCOc1ccc2nc(N3CCCN(C(=O)Nc4ccccc4C)CC3)c(C#N)cc2c1 | 2.29%
COc1cc(NC(=O)C2CC(c3ccccc3O)=NO2)c(OC)cc1Cl (centres undefined) | -3.49%
CCN(c1ccccc1)S(=O)(=O)c1ccc(N)cc1 | 8.8%
C/C=C/C(=O)OCC(=O)Nc1ccc(F)cc1Cl | -3.48%
Cc1ccc(NC(=O)Nc2nnc(-c3ccncc3)s2)cc1 | 5.77%
COc1cc(C(=O)NN(CCC#N)C2=NS(=O)(=O)c3ccccc32)cc(OC)c1OC | 8.55%
CSc1ccc(CN(C)CC(=O)NCc2ccc(F)cc2)cc1 | -1.15%
O=C(N/N=C\c1cccc(Br)c1)c1ccccc1-n1cccc1 | 51.9% (active)
O=C(O)c1ccccc1N=N/C(=N/Nc1cc(S(=O)(=O)O)ccc1O)c1ccccc1 | 0.626%
Cn1nnc2cc(C(=O)NCCC3=CCCCC3)ccc21 | 9.76%
COc1ccc(-c2c(C)cc3oc(=O)cc(-c4ccccc4)c3c2C)cc1C=O | -23.6%
Cc1ccc(Nc2nc(CSc3nnc(-c4ccncc4)n3-c3ccccc3C)cs2)cc1 | 19.6%
CC(C)(C)c1nnc(NC(=O)C2c3ccccc3Oc3ccccc32)s1 | 29.5%
S=C(NNC(=S)NC1CC2CCC1C2)NC1CC2C=CC1C2 (centres undefined) | 31.5%
O=C1Nc2c(Br)cc(Br)cc2C1(O)N1CCOCC1 (centres undefined) | 12.1%
CCn1c(CNS(=O)(=O)c2ccc(Cl)cc2)n[nH]c1=S | -9.99%

Compound | inhibition
CC[C@@H]1Cc2cc(O)ccc2C2=C1c1ccc(O)cc1C[C@H]2CC | 58.9% (active)
O=C(Cc1ccc(-n2c(=O)c3sccc3n(Cc3ccc(F)cc3)c2=O)cc1)NCc1ccco1 | 8.88%
CCCCN(CC)C(=O)CN(C)S(=O)(=O)c1cccc2nsnc12 | -12.4%
COCCNC(=S)N(CCc1c(C)[nH]c2ccc(C)cc12)Cc1cccnc1 | -1.03%
O=C(NOCc1ccccc1)c1cccc([N+](=O)[O-])c1 | 0.85%
C=CCSC(CC)(CC)C(N)=O | 2.57%
C/C(CC1CC(C)(C)OC1=O)=N/Nc1nc(-c2ccccc2)cs1 (centres undefined) | 17.6%
COC(=O)c1c(NC(=O)COc2ccc(Cl)cc2Cl)sc2c1CC(C)(C)NC2(C)C | 41.3% (active)
Cc1cc(-c2ccccc2)nc(N2CCC(C(=O)NC34CC5CC(CC(C5)C3)C4)CC2)n1 | 19.8%
COc1ccc(C(=O)N2CCCC(C(=O)c3ccccc3OC)C2)cc1OC (centres undefined) | 1.3%
COc1ccccc1-n1ccnc(SCC(=O)NC2CCCCC2)c1=O | 15.4%
CN(C(=O)CSc1nnc(N)s1)c1c(N)n(Cc2ccccc2)c(=O)[nH]c1=O | 10.2%
COc1ccc(-n2cc(-c3ccccc3)c3c(=S)nc[nH]c32)cc1 | 33.8%
COc1ccc(NC(=O)c2ccc(C#CC(C)(C)O)cc2)cc1 | 12%
O=C(NCc1ccccc1Cl)C1CCCO1 (centres undefined) | 12.6%
Cc1ccc(-n2cnc3ncnc(-c4ccccc4)c32)cc1 | -13%
COc1ccc(C(=O)N2CC3(C)CC2CC(C)(C)C3)cc1OC (centres undefined) | 9.33%
COC(=O)c1c(NC(=O)CSc2nncs2)sc2c1CCCCC2 | 43.7% (active)
COc1ccc(-c2cc(C)nc3nc(N)nn23)cc1 | 9.96%
Cc1ccc(OCC(=O)Nc2cccc3c2CCCC3)cc1C | 28.1%
Oc1c(Cl)cc(Cl)c(Cl)c1Cc1c(O)c(Cl)cc(Cl)c1Cl | 90.7% (active)
COc1cccc(CNC(=O)CCC2CCCN(C(=O)c3ccoc3C)C2)c1 (centres undefined) | 10.1%
O=C(OCC(=O)c1c[nH]c2ccccc12)c1cccc(O)c1 | 5.38%
O=Cc1c(Nc2ccccc2Cl)nc2ccccn2c1=O | 4.5%

Compound | inhibition
N/C(=N\OC(=O)Cc1ccccc1[N+](=O)[O-])c1ccc(Br)cc1 | 57.9% (active)
Cc1cc(C)cc(NC(=O)C(OC(=O)c2ccc(O)cc2)c2ccccc2)c1 (centres undefined) | 9.95%
COc1ccccc1OCCC(=O)OCC(=O)NCc1ccccc1 | 9.81%
CCOc1ccc(-n2c(SCC(=O)Nc3cc(C(=O)O)ccc3Cl)nc3ccccc3c2=O)cc1 | 22.7%
CC1=C(C)CC(C(=O)NNC(=O)c2csc3c2CCC(C(C)(C)C)C3)C(C(=O)O)C1 (centres undefined) | 5.91%
Cc1cccc(-n2ncc3c(=O)[nH]c(SCC(=O)Nc4cc(C)on4)nc32)c1 | -12.1%
CCOc1ccc(C(CC(=O)O)n2cnnn2)cc1OC (centres undefined) | -1.38%
O=C(Nc1ccc(NC(=O)c2cccs2)cc1)c1ccc2ccccc2c1 | -15.3%
O=C1OC[C@@H]2CCCN2C(=O)[C@H](CC(=O)N(CCO)Cc2ccccc2)C/C=C\CC[C@@H]1Cc1ccc(F)cc1 | 1.13%
CCOC(=O)C(=Cc1ccccc1OC)C(=O)OCC | 49% (active)
COCCn1c(=O)[nH]c(=O)c2cc(C(=O)c3cc(OC)ccc3O)cnc21 | -1.14%
CCOC(=O)C1CCCN(C(=O)c2ccc(CS(=O)(=O)c3ccc(Br)cc3)o2)C1 (centres undefined) | 4.19%
CCOc1ccccc1C1NC(=O)NC(C)=C1C(=O)OCc1ccco1 (centres undefined) | 0.932%
COc1ccc(C2=NS(=O)(=O)N(C)C(C(=O)NC(C)c3ccccc3)=C2)cc1 (centres undefined) | -4.03%
CC(C(=O)Nc1ccc(F)c(F)c1F)N1CCCCCC1 (centres undefined) | -12.6%
CCOc1ccc(N(CC(=O)NCC2CCCO2)S(=O)(=O)c2ccc(C)cc2)cc1 (centres undefined) | 16.8%
O=C(Nc1ccc2c(c1)OCCO2)C1CCCN(c2ncccn2)C1 (centres undefined) | -4.49%
CC(C)(CCl)C(=O)Nc1ccc(Sc2ccc(F)cc2)cc1 | 42.1% (active)
CC(C)CCn1c(=O)c2c(nc3n2CCCN3Cc2ccccc2)n(C)c1=O | 11.2%
CNC(=S)NNC(=O)c1oc2nc(-c3ccccc3)cc(-c3ccco3)c2c1N | 2.74%
CCOC(=O)C1CN(S(=O)(=O)c2ccc(OC)cc2)c2cc(Cl)ccc2O1 (centres undefined) | 15.1%
Cn1c(CNC(=O)c2ccco2)nnc1SCC(=O)N1CCN(c2ccccc2)CC1 | 2.03%
Cc1ccccc1OCC(=O)Nc1ccc(N2CCN(C(=O)C(C)C)CC2)c(Cl)c1 | 65.5% (active)
COc1cccc(N(CC(=O)NCCSc2ccccn2)S(C)(=O)=O)c1 | -1.16%

Compound | inhibition
Cc1ccsc1C(=O)N[C@@H](C)c1nnc2ccccn12 | 0.47%
CN(C)C(=O)CCc1ccc2c3c([nH]c2c1)[C@]1(CCc2ccccc2)[C@@H](C(=O)N2CCCCC2)C[C@H](CC(=O)NCCC2=CCCCC2)C(=O)N1CC3 | -1.38%
O=C(NCCc1ccc(F)cc1)c1ccc(S(=O)(=O)N2CCCCC2)cc1 | 41.7% (active)
COc1ccc(-c2cc3nc(C)c(CCC(=O)NC(C)CCc4ccco4)c(C)n3n2)c(OC)c1 (centres undefined) | 23.7%
Cc1ccc(NC(=O)C2CCCN2C(=O)OCc2ccccc2)cc1C (centres undefined) | -1.12%
O=[N+]([O-])c1ccc(C=Nc2ccc(Cl)cc2Cl)s1 | 71.2% (active)
CC(C)(C)C(=O)/C(C#N)=C/c1ccc(O)cc1 | -0.948%
O=C(OCc1cc2ccccc2[nH]c1=O)c1cccnc1 | -6.32%
CN(C)CCCN(C(=O)c1ccc(S(=O)(=O)N2CCCCCC2)cc1)c1nc2cc3c(cc2s1)OCCO3 | 11.4%
Cc1ccc(C(=O)N2CC(=O)Nc3ccc(F)cc3C2c2ccc(F)cc2)cc1 (centres undefined) | 20.6%
CCCCn1c(=O)c(CCC(=O)OCC(=O)Nc2ccc(C)c(Cl)c2)nc2ccccc21 | -6.83%
CC1=C(C(N)=O)C(c2ccc(Br)cc2)n2ncnc2N1 (centres undefined) | -4.88%
CCOC(=O)CSc1nc2ccc(C)cc2n2cnnc12 | 3.21%
C=CCNC(=S)NNC(=O)COc1c(Cl)cc(Cl)cc1Cl | 57.7% (active)
O=C(CSc1ncn[nH]1)N/N=C/c1ccc(F)cc1 | -3.76%
CN(C)CCN(C(=O)C1=COCCO1)c1nc2ccc(Cl)cc2s1 | 79.4% (active)
CCOc1ccccc1/C=c1\sc2nc(-c3ccco3)nn2c1=O | 45% (active)
O=C(Oc1ccc(C(=S)N2CCOCC2)cc1)c1ccc(F)cc1 | 7.76%
O=C(c1ccc2nc(N3CCOCC3)sc2c1)N1CCN(c2ccc(Cl)cc2)CC1 | 39.5%
O=C(Nc1ccccc1F)c1ccc(S(=O)(=O)N2CCCCCC2)cc1 | 12.4%
Cc1cccc(NC(=S)Nc2ccc(Cl)c(Cl)c2)c1 | 24.3%
NC(=O)CC(NC(=O)Cc1ccc(Br)cc1)c1ccc(NC2CC3CCC2C3)c([N+](=O)[O-])c1 (centres undefined) | 11.3%
